SMILES strings stand for the structures. Inconclusive results are not listed. The source made the active and inactive calls.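 Rule for the calls, unless noted: active = inhibition over a set limit, the all-compound mean plus 3 SD, in both replicate runs; inconclusive = over that limit in just one replicate run; inactive = at or under that limit in both runs.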

The nature of the first assay: growth suppression of PTEN-deleted HCT116, pilot screen, cell-based, HCT116 clonal line, CellTiter-Glo (AID 824;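 active = viability at or below 27.92% in each of two runs, the all-compound median minus 4 SD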;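 note: 0% = 20 µM Hyamine control and 100% = vehicle cell control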). To be noted: 60 h, at 10 µM, stronger effect = lower value. (In ATP-based viability assays light output follows the ATP content of the culture.)
Usually viability stands for a read-out of living cells in per cent, often relative to untreated cells. `Cc1cc(C(=O)N2CCN(S(C)(=O)=O)CC2)sc1-c1ccccc1`: the viability is 94% (inactive).
For `O=c1[nH]c2ccccc2n1Cc1ccc(F)cc1`, the viability is 92.4% (inactive).
`COC(=O)CCc1n[nH]c(=O)[nH]c1=O`: the viability was 102% (inactive).
Same read-out and setting: the result for `COc1ccc(C(=S)N(C)C)cc1OC` reads 98.6% (inactive); that for `CCCCn1c(CNC(=O)C(C)(C)C)nc2ccccc21`, 98.9% (inactive); that for `C/C(NCCN1CCOCC1)=C(\C#N)C(N)=O`, 97.6% (inactive).
With `O=C(Nc1ccc(Br)cc1F)C1CCCN(S(=O)(=O)c2cnc[nH]2)C1` (stereo unspecified), the viability was 98% (inactive).
Consider `CCN1CCN(C(=O)Cn2ncc3c2-c2ccccc2OC3)CC1`, for which the viability is 99.9% (inactive).
The same measure, in the same setting: the result for `CC1CCc2nn(CC(=O)N3CCCCCC3)cc2C1` (stereo unspecified) reads 91.4% (inactive); that for `Nc1nnc(N2CCc3ccccc32)s1`, 102% (inactive).
Still for that read-out and setting: the same measure for `COc1ccc(-c2nnc(SCC(=O)Nc3cc(F)ccc3C)o2)cc1`: 97.6% (inactive); for `CCc1nnc(NC(=O)CSc2nc3c(c(=O)n2CC)SC(C)C3)s1` (stereo unspecified): 93.1% (inactive).
Still for that read-out and setting: the result for `O=C(O)CCc1nnc2n(Cc3ccc(F)cc3)c(=O)c3ccccc3n12` reads 90.8% (inactive); that for `CC(=O)NCCc1cc2ccc(C)c(C)c2[nH]c1=O`, 97% (inactive); that for `O=C(Cn1c(=O)oc2cc(S(=O)(=O)N3CCCC3)ccc21)N1CCN(c2ccccn2)CC1`, 92.5% (inactive).
Regarding `COc1ccc(-c2cn3c(C)c(C(=O)NC(C)(C)C)sc3n2)cc1`, the viability was 85.7% (inactive).

The next assay in a line: inhibitors of the yeast RAM network, pilot screen, dse1pr::URA3 reporter, 5-FOA selection (AID 869).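 Note: 0% = DMSO wells with no growth and 100% = 10 µM 1-NA-PP1 with full growth; RAM network block rescues cells from 5-FOA so hits raise OD615 growth.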 The settings on record: S. cerevisiae dse1pr::URA3 5-FOA growth, OD615, 2 d; at 10 µM; stronger effect = higher value; strain carries analog-sensitive mutant Cbk1 kinase.
What is called inhibition is the relative decrease from the control value, in per cent. As to `CCCCOC(=O)c1ccc(NC(=O)CSCc2n[nH]c(=O)[nH]2)cc1`, the inhibition was 0.475% (inactive).
The same measure, in the same setting: the same measure for `CCNc1nc(NCC)nc(-n2nc(C)cc2C)n1`: 0.2% (inactive); for `CCOC(=O)c1cc(NC(=O)NCc2ccco2)c(C)nc1C`: 1.57% (inactive); for `COc1cc2c(=O)n(Cc3ccccc3)c(=O)n(CC(=O)NCC3CCCO3)c2cc1OC` (stereo unspecified): 2.3% (inactive).
On the same count and under the same terms, the same measure for `CCC(CO)N=CC1=C(O)CC(C)(C)CC1=O` (stereo unspecified): -0.06% (inactive).
Still for that read-out and setting: the result for `COC(=O)CCSCC(=O)Nc1nnc(C)s1` reads 3.05% (inactive); that for `COc1cc(OC)nc(NC(=O)C(C)C)n1`, 1.01% (inactive); that for `CC(NC(=O)c1ccco1)C(c1cccs1)N1CCOCC1` (stereo unspecified), 0.88% (inactive).
Turning to `CCn1ccnc1C(O)c1cccc(OC)c1OC` (stereo unspecified), the inhibition was 2.75% (inactive).
`Cc1cc(C)nc(SCC(=O)Oc2ccc3oc(=O)cc(C)c3c2)n1`: the inhibition is 1.63% (inactive).
Still for that read-out and setting: the result for `CCCCCn1c(N(C)Cc2ccccc2)nc2c1c(=O)[nH]c(=O)n2C` reads 0.435% (inactive).
Still for that read-out and setting: the result for `Cc1cc(C)cc(-n2cc3c(=O)n(C)c(=O)n(C)c3c2)c1` reads 0.155% (inactive); that for `O=C(C1CC(=O)N(C2CCCC2)C1)N1CCN(c2ccc(F)cc2)CC1` (stereo unspecified), 1.39% (inactive).
Still for that read-out and setting: the result for `COC(=O)C1=CN(C)C=C(C(=O)OC)C1c1ccsc1` reads 1.96% (inactive); that for `CCCC(=O)c1c(NC)cc(C)oc1=O`, 0.62% (inactive); that for `CCOc1cccc(C2c3c(oc4ccccc4c3=O)C(=O)N2c2ccccn2)c1` (stereo unspecified), 0% (inactive).
As for `CN(C)CCNC(=O)c1ccc2c(c1)N(Cc1ccc(F)cc1)CCS2`, the inhibition was 0.835% (inactive).
Still for that read-out and setting: the result for `COc1ccc2cc(CCNC(=O)C3CCCC3)c(=O)[nH]c2c1` reads 1.08% (inactive); that for `Cc1cc(C(=O)CN2CC(C)OC(C)C2)c(C)n1-c1ccccc1` (stereo unspecified), 1.83% (inactive).
On the same count and under the same terms, the same measure for `Cc1ccc2oc(=O)c3cc(C(=O)NCc4ccco4)sc3c2c1`: 3.86% (inactive); for `C1CCc2c(nc3nnnn3c2N2CCOCC2)C1`: 1.07% (inactive).
On the same count and under the same terms, the same measure for `Cc1ccc(C(=O)NCc2ccc(Cl)c(Cl)c2)o1`: 0.67% (inactive).
For `O=C(NC1CCN(C(=O)N2c3ccccc3Sc3ccccc32)CC1)c1ccco1`, the inhibition was -0.48% (inactive).
For the compound `O=C(O)CCC(C(=O)O)n1c(O)c(C2=c3ccccc3=NC2=O)sc1=S` (stereo unspecified), the inhibition is 2.23% (inactive).
Same read-out and setting: the same measure for `Cc1cc(C(=O)N2CCN(S(C)(=O)=O)CC2)sc1-c1ccccc1`: 3.19% (inactive); for `O=c1[nH]c2ccccc2n1Cc1ccc(F)cc1`: 1.71% (inactive); for `COC(=O)CCc1n[nH]c(=O)[nH]c1=O`: 0.54% (inactive).
Regarding `COc1ccc(C(=S)N(C)C)cc1OC`, the inhibition was 3.66% (inactive).
Still for that read-out and setting: the same measure for `CCCCn1c(CNC(=O)C(C)(C)C)nc2ccccc21`: 0.25% (inactive); for `C/C(NCCN1CCOCC1)=C(\C#N)C(N)=O`: 0.795% (inactive); for `O=C(Nc1ccc(Br)cc1F)C1CCCN(S(=O)(=O)c2cnc[nH]2)C1` (stereo unspecified): 0.905% (inactive).
For `CCN1CCN(C(=O)Cn2ncc3c2-c2ccccc2OC3)CC1`, the inhibition is 1.14% (inactive).
For the compound `CC1CCc2nn(CC(=O)N3CCCCCC3)cc2C1` (stereo unspecified), the inhibition was 1.23% (inactive).
For `Nc1nnc(N2CCc3ccccc32)s1`, the inhibition was 0.805% (inactive).
Same read-out and setting: the same measure for `COc1ccc(-c2nnc(SCC(=O)Nc3cc(F)ccc3C)o2)cc1`: 2.44% (inactive); for `CCc1nnc(NC(=O)CSc2nc3c(c(=O)n2CC)SC(C)C3)s1` (stereo unspecified): 3.99% (inactive).
Still for that read-out and setting: the result for `O=C(O)CCc1nnc2n(Cc3ccc(F)cc3)c(=O)c3ccccc3n12` reads 1.04% (inactive).
Same read-out and setting: the result for `CC(=O)NCCc1cc2ccc(C)c(C)c2[nH]c1=O` reads 1.05% (inactive).
As to `O=C(Cn1c(=O)oc2cc(S(=O)(=O)N3CCCC3)ccc21)N1CCN(c2ccccn2)CC1`, the inhibition is 2.1% (inactive).
Take `COc1ccc(-c2cn3c(C)c(C(=O)NC(C)(C)C)sc3n2)cc1`: the inhibition is 0.645% (inactive).

For the origin of these results see PubChem BioAssay.
